Data reported in the supplement of paper PMC9433436.
± gives the standard deviation of the averaged measurements. Whole data set: some 4,100 sequences, median “relative kcat/Km (krel) vs genomic leader AAAGAU” near 1.7, cut for the highest 2% near 6.5. Many of the other results were omitted from the sample, so the highest values are more common in it than they were.

Target: T1, E. coli RNase P holoenzyme (M1 P RNA + rnpA protein) (UniProt P0A7Y8)
T1 sequence: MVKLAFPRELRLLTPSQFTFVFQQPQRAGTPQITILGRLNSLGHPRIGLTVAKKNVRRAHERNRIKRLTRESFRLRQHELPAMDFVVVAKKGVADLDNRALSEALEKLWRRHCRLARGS
Assay: relative kcat/Km (krel) vs genomic leader AAAGAU (relative (reference leader = 1)); higher = faster RNase P cleavage
Protocol: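 HTS-Kin: a pool of ptRNA-Met (21C construct) with all 4096 combinations of 5' leader nucleotides N(-6) to N(-1) was processed in vitro by E. coli RNase P (P RNA + rnpA/C5 protein) under multiple-turnover conditions at 37 C, pH 8, 17.5 mM MgCl2. Residual substrate was Illumina-sequenced at several fractions reacted, and relative kcat/Km (krel) was computed by internal competition kinetics, calibrated to the genomic leader (AAAGAU = 1). The listed hexamer is the varied N(-6)..N(-1) leader (DNA letters), and it sits between a fixed 5' stem-loop flank (GCAUGCACGAAAGUGCGUGCUAUGAA) and the mature tRNA-Met starting GGCUACGUAGCUCAGUUGG. Two technical replicates are averaged.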

[1] = fraction of substrate reacted: ~9-10% (9.79% repeat 1, 9.1% repeat 2)
[2] = fraction of substrate reacted: ~13-16% (15.68% repeat 1, 13.17% repeat 2)
[3] = fraction of substrate reacted: ~26-29% (28.66% repeat 1, 26.4% repeat 2)

| Sequence | relative kcat/Km [1] | relative kcat/Km [2] | relative kcat/Km [3] |
| --- | --- | --- | --- |
| GCTATC | 1.45 ± 0.98 | 0.842 ± 0.77 | 1.645 ± 0.013 |
| TGCTCC | 2.19 ± 0.87 | 2.31 ± 0.43 | 2.87 ± 0.78 |
| ATCTAC | 4.97 ± 1.4 | 6.58 ± 2 | 9.08 ± 4.5 |
| TTTGAT | 0.799 ± 0.12 | 1.01 ± 0.025 | 1.39 ± 0.26 |
| ATCAGC | 2.87 ± 0.62 | 3.75 ± 1 | 5.41 ± 1.6 |
| AGTCAG | 2.12 ± 2 | 1.91 ± 0.42 | 3.69 ± 0.62 |
| GTCCGC | 3.94 ± 0.68 | 5.24 ± 1.4 | 8 ± 3.3 |
| TTCGTC | 3.53 ± 1.4 | 4.55 ± 1 | 6.81 ± 3.2 |
| GATTGA | 2.31 ± 0.22 | 3.98 ± 1.1 | 4.96 ± 2.3 |
| CCACCC | 2 ± 0.12 | 1.27 ± 0.51 | 2.49 ± 0.73 |
| TTTATT | 2.77 ± 0.82 | 3.08 ± 0.42 | 4.5 ± 2.1 |
| TGTCAG | – | 1.4 ± 0.17 | 3.3 ± 0.62 |
| GCTGCC | 1.37 ± 0.5 | 0.461 ± 0.12 | 0.965 ± 0.29 |
| AGTTCA | 2.22 ± 0.21 | 2.82 ± 0.86 | 4.24 ± 1.9 |
| TGTCAA | 3.03 ± 1.6 | 3.56 ± 0.18 | 5.75 ± 2.1 |
| GCATAA | 1.89 ± 0.96 | 2 ± 0.52 | 3.04 ± 1.1 |
| TCCAGG | – | – | 2.14 ± 0.84 |
| GACACG | – | 1.39 ± 0.034 | 2.6 ± 0.37 |
| CACGTA | 1.91 ± 1.1 | 2.23 ± 0.31 | 3.56 ± 1.4 |
| GTCCTT | 3.67 ± 1 | 4.82 ± 0.56 | 7.02 ± 2.8 |
| ACCTAA | 2.83 ± 0.76 | 4.49 ± 0.31 | 6.74 ± 2.3 |
| GTCCGG | – | – | 1.17 ± 0.26 |
| GGTTAT | 0.926 ± 0.33 | 1.69 ± 0.19 | 2.83 ± 1.2 |
| CCCTAG | 3.11 ± 1.7 | 2.55 ± 0.57 | 4.45 ± 1.2 |
| TACAGA | 4.52 ± 2 | 5.66 ± 0.35 | 8.3 ± 3 |

| Sequence | relative kcat/Km [1] | relative kcat/Km [2] | relative kcat/Km [3] |
| --- | --- | --- | --- |
| TCCGAG | 2.34 ± 0.033 | 2.52 ± 1.4 | 5.01 ± 2.2 |
| TAGTAT | 3.26 ± 0.97 | 4.14 ± 0.84 | 6.5 ± 3.2 |
| GACAGA | 3.09 ± 0.71 | 4.59 ± 1.2 | 6.53 ± 2.4 |
| GGAAGA | 2.26 ± 0.31 | 2.24 ± 0.41 | 3.83 ± 0.61 |
| GTCTAT | 5.93 ± 2.3 | 6.62 ± 1.5 | 9.91 ± 4.4 |
| GTCCAA | 3.74 ± 1.3 | 4.92 ± 0.95 | 7.96 ± 3 |
| ATAGGT | – | – | 2.15 ± 1.4 |
| GCCAAG | 0.818 ± 0.62 | 0.757 ± 0.36 | 2.63 ± 0.93 |
| CTAGAT | – | 1.15 ± 0.17 | 1.83 ± 0.17 |
| CACCTA | 2.32 ± 0.25 | 2.44 ± 0.4 | 3.68 ± 1.3 |
| TCCTAA | 5.1 ± 1.9 | 6.12 ± 0.94 | 9.11 ± 3.3 |
| TGAGAC | 2.71 ± 1.3 | 2.56 ± 0.093 | 4.48 ± 1.3 |
| GAGAAA | 2.38 ± 1.1 | 3.13 ± 0.99 | 3.4 ± 0.98 |
| TATTGC | 3.74 ± 1.7 | 4.4 ± 0.4 | 6.68 ± 3.2 |
| AACTAT | 3.41 ± 0.78 | 4.44 ± 0.83 | 6.43 ± 3.1 |
| ATCGCC | 4.35 ± 0.56 | 5.34 ± 2 | 7.69 ± 3 |
| CACGAT | 1.78 ± 0.53 | 2.22 ± 0.33 | 3.42 ± 1.1 |
| AGCAAT | 2.43 ± 0.54 | 2.33 ± 0.049 | 3.3 ± 1.1 |
| GCCTTT | 3.36 ± 1.7 | 3.71 ± 0.066 | 5.06 ± 1.7 |
| TACTTA | 3.1 ± 0.66 | 4.1 ± 0.88 | 5.63 ± 2.6 |
| GACGAC | 3.35 ± 0.49 | 5.87 ± 1.6 | 7.89 ± 2.8 |
| AACGCC | 1.93 ± 0.48 | 3.24 ± 1.4 | 4.53 ± 1.3 |
| GATAAC | 2.1 ± 0.44 | 2.81 ± 0.13 | 3.66 ± 1 |
| CGGAGG | 0.395 ± 0.29 | – | – |
| CAGCAA | 2.5 ± 1.1 | 2.58 ± 0.032 | 3.08 ± 1 |

| Sequence | relative kcat/Km [1] | relative kcat/Km [2] | relative kcat/Km [3] |
| --- | --- | --- | --- |
| AAGGGA | – | – | 1.11 ± 0.65 |
| CGATAT | 3.51 ± 0.4 | 5.17 ± 2.6 | 6.68 ± 3 |
| GGCTCC | 2.56 ± 0.54 | 1.96 ± 0.23 | 2.25 ± 0.7 |
| GTCATT | 4.45 ± 1.6 | 5.21 ± 2 | 8.08 ± 4 |
| GCTAGG | 1.3 ± 0.58 | – | 0.775 ± 0.23 |
| CTAATT | 2.55 ± 1 | 1.92 ± 0.32 | 2.36 ± 0.52 |
| GTTCAC | 3.88 ± 0.89 | 4.82 ± 0.92 | 6.76 ± 2.6 |
| GACTAA | 4.15 ± 1.9 | 5.64 ± 1.3 | 8.21 ± 3.3 |
| GGCATC | 1.73 ± 0.36 | 2.09 ± 0.48 | 2.42 ± 0.71 |
| GTGCCC | 1.01 ± 0.23 | 0.583 ± 0.44 | 1.13 ± 0.088 |
| TTCTTT | 4.38 ± 0.77 | 6.36 ± 1.2 | 8.65 ± 4 |
| GGTAAC | 1.47 ± 0.022 | 1.618 ± 0.0045 | 2.64 ± 1.5 |
| TGCTAC | 2.42 ± 1.5 | 2.16 ± 0.89 | 4.62 ± 2.6 |
| CCCGAA | 2.83 ± 1.5 | 4.35 ± 1.8 | 6.76 ± 2.5 |
| GCCTAC | 3.67 ± 1.2 | 4.5 ± 0.39 | 6.1 ± 2.4 |
| GCTTTC | 2.29 ± 2.1 | 1.88 ± 0.58 | 2.09 ± 0.45 |
| AGTTTT | 2.68 ± 0.23 | 3.38 ± 0.73 | 5.01 ± 1.8 |
| TTGAGC | 1.16 ± 0.28 | 1.24 ± 0.71 | 1.47 ± 0.22 |
| CCTCCC | 0.874 ± 0.5 | 1.06 ± 0.17 | 1.57 ± 0.17 |
| TGACTT | 1.97 ± 0.23 | 2.77 ± 0.65 | 3.33 ± 1.3 |
| AATTAC | 3.5 ± 1.7 | 3.97 ± 0.31 | 5.32 ± 1.9 |
| GGCGCA | 1.73 ± 0.44 | 2 ± 1.2 | 3.02 ± 1.3 |
| CCGCCT | 1.45 ± 0.15 | – | 1.54 ± 0.38 |
| ACATCG | 1.31 ± 1.1 | – | 1.61 ± 0.095 |
| ATCCCC | 2.42 ± 0.41 | 3.13 ± 0.35 | 4.59 ± 2.2 |

| Sequence | relative kcat/Km [1] | relative kcat/Km [2] | relative kcat/Km [3] |
| --- | --- | --- | --- |
| CCCTTG | – | – | 1.42 ± 0.67 |
| CCGTAT | 3.19 ± 0.25 | 4.32 ± 0.66 | 5.94 ± 2.6 |
| CTCATC | 3.63 ± 1 | 4.57 ± 0.43 | 6.8 ± 2.4 |
| CTCTGC | 3.95 ± 0.21 | 5.74 ± 1.6 | 7.34 ± 3 |
| GACTGT | 0.875 ± 0.79 | 1.18 ± 0.32 | 1.09 ± 0.23 |
| CTTTTT | 2.99 ± 1.5 | 3.27 ± 0.75 | 4.46 ± 1.3 |
| CTGACC | – | 0.599 ± 0.52 | 1.2 ± 0.63 |
| TGTTAG | 2.17 ± 1.1 | 2.36 ± 0.065 | 4.6 ± 1.1 |
| CTCGAG | 1.8 ± 0.06 | 1.72 ± 1.4 | 3.97 ± 1.3 |
| TTCTAT | 5.38 ± 0.96 | 7.59 ± 1.6 | 10.5 ± 4.7 |
| TCCAAA | 3.88 ± 1.2 | 5.16 ± 0.76 | 7.85 ± 2.9 |
| TCATGG | 0.253 ± 0.062 | 0.443 ± 0.084 | 0.476 ± 0.47 |
| AGCTAT | 4.03 ± 1.8 | 3.39 ± 1.1 | 5.23 ± 1.9 |
| TCTTAT | 4.12 ± 1.9 | 5.44 ± 1.1 | 8.21 ± 3.5 |
| TTCCTG | – | – | 1.68 ± 1.1 |
| GCTCGC | 1.28 ± 1.3 | 1.58 ± 0.13 | 1.96 ± 0.049 |
| CGGACA | 0.696 ± 0.1 | 0.739 ± 0.49 | 0.747 ± 0.23 |
| GCCGTA | 2.27 ± 0.21 | 2.93 ± 0.69 | 3.66 ± 1.4 |
| ATTCAT | 2.95 ± 1.6 | 3.71 ± 0.32 | 5.56 ± 2.2 |
| CACTTT | 3.33 ± 1.1 | 4.55 ± 0.76 | 6.22 ± 2.4 |
| ATCGTA | 3.1 ± 0.36 | 3.67 ± 0.92 | 5.45 ± 2.6 |
| TCATAT | 4.21 ± 1.4 | 5.49 ± 1 | 8.18 ± 3.4 |
| CACTTC | 2.93 ± 0.5 | 3.69 ± 0.85 | 5.44 ± 2.2 |
| GCCAAC | 1.34 ± 0.25 | 1.28 ± 1.1 | 3.94 ± 1 |
